From article PMC4336329 (PLoS ONE, 2015)
Screen size: about 310,000 compounds; about 14,000 (4.5%) showed an effect of 50% or more. The effect is printed as a negative number. The sample as a whole holds a higher share of strong results than the screen did.

target: human ether-à-go-go-related gene (hERG) potassium channel (human, UniProt Q12809); assay: primary screen, population patch clamp on CHO cells stably expressing hERG; higher = less effect of the substance
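Note: peak tail current of the secondary pulse compared with the same well before compound.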

Sequence of human ether-à-go-go-related gene (hERG) potassium channel (Q12809 whole entry, looked up): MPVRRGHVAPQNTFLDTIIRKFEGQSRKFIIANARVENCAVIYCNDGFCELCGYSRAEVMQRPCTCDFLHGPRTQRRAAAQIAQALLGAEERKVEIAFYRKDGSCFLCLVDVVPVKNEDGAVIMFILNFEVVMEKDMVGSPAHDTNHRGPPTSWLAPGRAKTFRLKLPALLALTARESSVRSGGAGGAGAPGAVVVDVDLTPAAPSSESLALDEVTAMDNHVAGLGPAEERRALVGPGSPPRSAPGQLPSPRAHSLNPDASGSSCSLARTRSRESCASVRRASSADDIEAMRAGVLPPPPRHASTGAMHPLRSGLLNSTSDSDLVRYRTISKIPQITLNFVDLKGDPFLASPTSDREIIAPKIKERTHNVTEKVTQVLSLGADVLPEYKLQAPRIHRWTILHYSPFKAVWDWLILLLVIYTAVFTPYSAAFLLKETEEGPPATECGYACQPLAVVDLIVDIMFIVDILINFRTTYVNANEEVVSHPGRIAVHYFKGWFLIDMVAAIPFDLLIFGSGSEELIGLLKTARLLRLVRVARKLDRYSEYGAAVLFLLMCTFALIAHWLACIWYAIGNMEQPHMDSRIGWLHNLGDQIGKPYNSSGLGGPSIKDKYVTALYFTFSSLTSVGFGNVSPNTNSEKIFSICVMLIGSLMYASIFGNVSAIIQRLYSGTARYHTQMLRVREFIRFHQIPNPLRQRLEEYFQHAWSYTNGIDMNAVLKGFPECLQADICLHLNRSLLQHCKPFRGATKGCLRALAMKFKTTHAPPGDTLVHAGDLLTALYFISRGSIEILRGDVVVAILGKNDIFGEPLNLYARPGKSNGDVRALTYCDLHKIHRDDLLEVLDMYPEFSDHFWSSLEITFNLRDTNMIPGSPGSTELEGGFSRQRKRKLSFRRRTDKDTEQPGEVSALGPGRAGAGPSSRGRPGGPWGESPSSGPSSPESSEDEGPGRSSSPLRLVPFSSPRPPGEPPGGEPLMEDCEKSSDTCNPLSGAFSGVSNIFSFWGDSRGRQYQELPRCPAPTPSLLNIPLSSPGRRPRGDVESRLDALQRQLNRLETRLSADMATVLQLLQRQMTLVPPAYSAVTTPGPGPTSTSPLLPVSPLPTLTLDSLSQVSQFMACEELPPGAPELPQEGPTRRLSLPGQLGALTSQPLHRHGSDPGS

SMILES | hERG current change (%, negative = inhibition) at 10uM [%]
COc1ccc(C(=O)c2coc3ccc(O)c(CN4CCCC4)c23)cc1 | -73.4
N#C/C(=C\c1c[nH]c2ccccc12)c1nnc2n1CCCCC2 | -29.5
COC1CCCCC1NCCc1ccccc1.O=C(O)C(=O)O (stereo not shown) | -0.725
O=C(CCc1ccccc1)NNC(=O)c1ccc(NC(=O)c2ccccc2)cc1 | 2.53
Cc1ccccc1OCC(=O)Nc1ccc(N2CCN(C(=O)C(C)C)CC2)c(Cl)c1 | -31.2
O=C(Cn1cnc2ccccc2c1=O)NC1CCCc2ccccc21 (stereo not shown) | 6.08
CC(C)C[C@@]12C(=O)N(c3cccc(Cl)c3)C(=O)N1[C@H](c1ccc(Br)cc1)[C@@H]1C(=O)N(C(C)(C)C)C(=O)[C@@H]12 | 22.7
Cc1ccccc1C(=O)Nc1ccnn1C1CCN(Cc2ccncc2)CC1 | -45.1
N=c1c2c3c(sc2nc2n1CCCCC2)CCCCC3 | -53
Cc1ccc(S(=O)(=O)/N=c2\scc(C)n2C)cc1 | 0.491
CCCc1nc(C)cc(N2CCN(c3ccccc3)CC2)n1.Cl | -51.7
O=C(Nc1nnc(-c2ccco2)s1)c1ccccc1 | 8.26
CC(=O)N1c2ccc(Cl)cc2C2OCCC2C1c1ccco1 (stereo not shown) | 9.11
CCOc1ccc(-c2nc(CN3CCCCC3CCn3cccn3)c(C)o2)cc1 (stereo not shown) | -71.5
Cc1cc(C)c2c(CN3CCN(Cc4ccc5c(c4)OCO5)CC3)cc(=O)oc2c1 | -75.4
CCc1nnc(NC(=O)CSc2nnc(C(C)NC(=O)c3ccccc3)n2C)s1 (stereo not shown) | 29.3
CSc1ccccc1OCc1cc(C(=O)N2CCN(C3CCCC3)C(=O)C2)no1 | -34.8
O=C1c2ccccc2-c2c1cccc2C(=O)N1CCCCC1 | -22.3
Cc1nn(C)c(C(=O)N/N=C/c2cc3c(cc2Br)OCO3)c1Br | 11.2
Fc1ccc(CNc2nc(-c3cccnc3)nc3ccccc23)cc1 | -50.4
COc1cccc(NC(=O)CN2CCN(c3ccccc3F)CC2)c1 | -9.18
CC(=O)COc1ccc2c(-c3ccccc3)cc(=O)oc2c1 | -1.91

SMILES | hERG current change (%, negative = inhibition) at 10uM [%]
COC(=O)C1=C(c2ccc(OC)c(OC)c2)C[C@@H]2CC[C@H]1N2C(=O)NCCCOC(C)C | 15.3
CC(C)c1cc(C(=O)N2CCCC(CCC(=O)N3CCN(c4ccccn4)CC3)C2)no1 (stereo not shown) | -36.8
Cc1noc(C)c1C(=O)OCC(=O)N1CCN(S(=O)(=O)c2ccc3ccccc3c2)CC1 | -0.697
CCCCNC(=O)C(C#N)c1nc2ccccc2nc1N1CCN(c2ccccc2F)CC1 (stereo not shown) | 4.79
N#CC(c1ccccc1)N(CCCCl)C(=O)c1ccccc1 (stereo not shown) | -18.9
C=CCc1ccc(OCC(O)CN2CCN(c3ccccc3OC)CC2)c(OC)c1.Cl (stereo not shown) | -16.2
O=c1[nH]c2ccc(Cl)cc2c(-c2ccccc2)c1CN1CCOCC1 | -14.7
Cc1ccc(C(=O)N[C@H](C(=O)OCC(=O)NC2CCS(=O)(=O)C2)C(C)C)cc1 (stereo partly shown) | 11.6
CCOc1ccc(C(=O)NC(C(=O)NCC(c2cccs2)N(C)C)C(C)C)cc1 (stereo not shown) | -19.8
Cc1ccccc1N1C(=O)/C(=C/c2ccco2)C(=O)NC1=S | 16.5
O=C1c2ccccc2-c2c1cccc2C(=O)N1CCCCCC1 | 0.506
COc1ccc2c(c1)NC(c1ccc(N(C)C)cc1)c1cccn1-2 (stereo not shown) | 12.5
O=C(NCCCN1CCOCC1)c1ccc(CS(=O)(=O)Cc2ccc(Cl)cc2)o1 | 4.4
CCOC(=O)C1(CCc2ccccc2)CCN(C(=O)c2cccc(C)n2)CC1 | -11.4
O=C1c2ccccc2N2C(=O)c3ccccc3[C@H]2N1c1ccccc1 | -22.4
COCc1c(C(=O)N2CCN(Cc3nc4ccccc4s3)CC2)oc2ccccc12 | -72.5
CCOc1ccc(OCCC(=O)OCC(=O)NC2CCCCC2)cc1 | 11.4
Cc1cc(C)cc(NC(=O)C(OC(=O)c2ccc(NC(=O)CC#N)cc2)c2ccccc2)c1 (stereo not shown) | -6.68
CCOC(=O)c1c(NCC2CCCO2)c2ccccc2[nH]c1=O (stereo not shown) | 0.695
CCOC(=O)c1cnc2c(cnn2C)c1NCCCN(C)C | -51.7
Cc1c(C)n2c(SCC(=O)N3CCC(C)CC3)nnc2[nH]c1=O | 15.3
COc1ccc(OC)c(S(=O)(=O)N2CCC(C(=O)N3CCN(c4ccc(F)cc4)CC3)CC2)c1 | -78

SMILES | hERG current change (%, negative = inhibition) at 10uM [%]
CC(=O)Nc1ccc(S(=O)(=O)NNC(=O)c2cccc(Cl)c2)cc1 | 8.3
Cc1ccc2nc(Cl)c(C3CC(c4ccco4)=NN3S(C)(=O)=O)cc2c1 (stereo not shown) | -62.6
CCCCCCCCNC(=O)c1ccc(C)cc1 | 10.9
O=C1CCN(CCc2ccccc2)CCN1[C@H](CSc1ccc(Br)cc1)c1ccccc1 | -66.2
NS(=O)(=O)c1ccc(NC(=O)/C=C/c2ccccc2Cl)cc1 | 9.54
COCCNC(=O)c1ccc(CS(=O)(=O)c2cccc(C(F)(F)F)c2)o1 | 4.09
CCc1cc2c(=O)n(CC(=O)NC3CCCCC3)cnc2s1 | 4.86
CCN1C(=O)N(CC)C2C1N(C(C)=O)C(=O)N2C(C)=O (stereo not shown) | -6.42
Cc1ccc(OCC(=O)N2CCCC(N3CCN(c4ccc(F)cc4)CC3)C2)cc1 (stereo not shown) | -101
[S-]C(=Nc1ccc(Cl)cc1)N[n+]1ccccc1 | 1.12
CCOc1ccc(/C=N\NC(=O)c2c(C)nc3cc(C)ccn23)cc1 | -2.47
Cc1n[nH]c(C)c1CCCCOc1ccc([N+](=O)[O-])cc1 | -16.4
COc1ccc(-c2csc(N(CCCN3CCOCC3)C(=O)CCl)n2)cc1.Cl | 3.28
Cc1csc2nc(COC(=O)c3cccc(N(C)C)c3)cc(=O)n12 | -32.5
CC(=O)c1ccc(NC(=O)COc2ccccc2C(=O)Nc2ccccc2)cc1 | 9.66
CCCCCCn1cc(C(=O)O)c(=O)c2cc(F)c(N3CCCCC3)cc21 | 5.7
COc1ccccc1N(C)S(=O)(=O)c1ccc(C(=O)NC(C)c2ccccc2)cc1 (stereo not shown) | -43.7
COc1cccc(SCc2noc(C(=O)NCCCN3CCOCC3)c2C(=O)NCCCN2CCOCC2)c1 | -4.2
Cc1cccc(CSc2ccc3nnc(-c4cccnc4)n3n2)c1 | -66.5
COC(=O)CNC(=O)CSc1nnc(-c2ccc(OC)cc2)n1CC(C)C | 4.97
Cc1ccc(C(=O)C2CN(C)CC2C(=O)c2ccc(C)cc2)cc1 (stereo not shown) | -57
CCn1c(NCc2cccs2)nc2ccccc21 | -12.2

SMILES | hERG current change (%, negative = inhibition) at 10uM [%]
CN1CCN(Cc2nnc(-c3ccccc3)o2)CC1 | 22.7
CCOC(=O)C1(C)/C(=N/Nc2cccc(Cl)c2)C(=O)C(=O)N1c1ccccc1 (stereo not shown) | 6.3
CN(C)c1nccc(N(Cc2ccccc2)Cc2ccccc2)c1C#N | -58.3
CCOC(=O)NCc1ccc2c(c1)OCO2 | 19.7
Cc1ccccc1CNC(=O)c1cc2ccccc2o1 | 3.09
CC(=O)Nc1ccc(NC(=O)CSc2nnc(-c3ccco3)o2)cc1 | 7.81
CCC(=O)N1N=C(c2ccc(NS(=O)(=O)CC)cc2)CC1c1ccc(C)cc1 (stereo not shown) | -14.1
CN(C)S(=O)(=O)N1CCC(C(=O)O)(c2ccccc2)CC1 | 18.7
Cc1ccc(NC(=O)CSCC(=O)OCc2cc(=O)oc3cc(O)ccc23)c(C)c1 | -53.2
O=C(NCCC(=O)N(Cc1ccco1)Cc1cccs1)c1ccc(Br)cc1 | -58.7
Cc1ccc(N2CCN(C(=O)C3CCCN(c4ncnc5c4nc4n5CCCCC4)C3)CC2)c(C)c1 (stereo not shown) | -7.35
CCN(CC)c1ccc(C2C(C(=O)OCCOC)=C(C)NC3=C2C(=O)CCC3)cc1 (stereo not shown) | -5.24
Cc1ccnc(NC(=O)c2cc3ccccc3oc2=O)c1 | 8.47
COc1ccc(N2CCN(S(=O)(=O)/C=C/c3ccccc3)CC2)cc1 | 1.54
COc1cccc(CN2CC(C(=O)NCCSc3nnnn3C)CCC2=O)c1 (stereo not shown) | 18
COC(C(=O)Nc1ccc(S(=O)(=O)Nc2ccc(F)cc2)cc1)c1ccccc1 (stereo not shown) | 0.504
CCOC(=O)c1ccc2ncc(C(=O)OCC)c(NCCN3CCOCC3)c2c1 | -48.5
CC1(c2nnc(Cc3ccccc3)o2)CC(c2ccc([N+](=O)[O-])cc2)=NO1 (stereo not shown) | -63.2
CCCc1c(O)nc(SCC(=O)NCc2ccco2)[nH]c1=O | 27
CC1Cc2ccccc2N1C(=S)NC(=O)c1ccc(Cl)cc1Cl (stereo not shown) | 4.89
COc1cccc(-c2cc(=O)[nH][nH]2)c1 | 18
Cc1cc(-c2nn(-c3ccccc3F)cc2CN2CCN(c3ccncc3)CC2)c(C)s1 | -94.3
